# Earlier results in PubChem BioAssay AID977608.
# Among all 4,300 compounds or so, about 4,300 (100%) were called active. Cut-off not given; nearly all actives show IC50 up to about 1400 µM. The set was probably picked from earlier hits. The list shows a part of the results. Positions of bridges follow the written chain, without caps; N, C: chain ends. Bridge positions count the residues as written; N and C are the ends. Non-standard residues stand in square brackets, D forms with d. Square brackets hold non-standard residues; d marks the D form. Residues, ends and D or L forms follow the SMILES beside them. Peptide text beside a SMILES is read from it. *: point of attachment. Phe(3,5-F2) = N[C@@H](Cc1cc(F)cc(F)c1)C(=O)O; Orn(CH(NH2)2) = NC(N)NCCC[C@H](N)C(=O)O; Pip(4S-Me) = C[C@H]1CCN[C@H](C(=O)O)C1; X1 = CC[C@H](C)C/C=C/C(=O)*
# Assay: literature IC50 values for PDB complexes, PDB-derived complexes (AID 977608)
# Details: PDB protein-ligand complexes
structure (smiles),measurement,setting,value
CCOP(=O)(COc1ccc(CCc2cnc3c(c2)C(=O)N(C)c2cccnc2N3CC)cc1)OCC,IC50,"protein: Reverse transcriptase, PDB entry 4i7f",0.1 µM (active)
O=C(COc1ccccc1[P+](O)(O)O)Nc1ccccc1Cl,IC50,"protein: 14-3-3 protein sigma, PDB entry 4dhr",27 µM (active)
O=C(COc1ccccc1[P+](O)(O)O)Nc1ccccc1C(F)(F)F,IC50,"protein: 14-3-3 protein sigma, PDB entry 3t0l",30 µM (active)
O=C(COc1ccccc1[P+](O)(O)O)Nc1cc(C(F)(F)F)ccc1Cl,IC50,"protein: 14-3-3 protein sigma, PDB entry 4dhp",36 µM (active)
O=C(COc1ccccc1[P+](O)(O)O)Nc1cccc(Cl)c1Cl,IC50,"protein: 14-3-3 protein sigma, PDB entry 4dhu",5 µM (active)
N#Cc1c(F)cc(O)cc1SCCS(O)(O)O,IC50,"protein: M-phase inducer phosphatase 2 CDC25B, PDB entry 4wh9",1000 µM (active)
COc1cc2cc(c1)NC(=O)/C(C)=C/CC[C@H](OC(N)=O)[C@@H](OC(N)=O)/C(C)=C/[C@H](C)[C@@H](OC)[C@@H](OC)COC2,IC50,"protein: Heat shock protein HSP 90-alpha, PDB entry 4jql",1 µM (active)
CC[C@H](C)[C@@H]1NC(=O)[C@H](CC(=O)O)NC(=O)[C@@H](NC(=O)[C@H](CCC(=O)O)NC(=O)[C@H](CC(N)=O)NC(=O)CNC(=O)CN)CSSC[C@@H](C(=O)N[C@@H](Cc2ccccc2)C(=O)N[C@@H](CCC(=O)O)C(=O)N[C@@H](CCCNC(N)N)C(=O)N[C@@H](CC(C)C)C(=O)O)NC(=O)[C@H](CCC(=O)O)NC(=O)[C@H](Cc2c[nH]c3ccccc23)NC(=O)[C@H](CCC(=O)O)NC(=O)[C@H](Cc2c[nH]c3ccccc23)NC(=O)[C@H](CCSC)NC(=O)[C@H](CCCNC(N)N)NC(=O)[C@H](C)NC1=O (H-GGNECDIA[Orn(CH(NH2)2)]MWEWECFE[Orn(CH(NH2)2)]L-OH; disulfide 5-15),IC50,"protein: Vascular endothelial growth factor(VEGF), PDB entry 1kat",1 µM (active)
CSCC[C@H](NC(=O)[C@@H]1CSSC[C@H](NC(=O)[C@H](CC(N)=O)NC(=O)[C@@H](N)CCCNC(N)N)C(=O)N[C@@H](Cc2ccccc2)C(=O)N[C@@H](CCC(=O)O)C(=O)N[C@@H](CO)C(=O)N[C@@H](C(C)C)C(=O)N[C@@H](C)C(=O)N[C@@H](C)C(=O)N[C@@H](CC(C)C)C(=O)N[C@@H](CCCNC(N)N)C(=O)N[C@@H](CCCNC(N)N)C(=O)N1)C(=O)N[C@@H](Cc1ccc(O)cc1)C(=O)NCC(=O)O (H-[Orn(CH(NH2)2)]NCFESVAAL[Orn(CH(NH2)2)][Orn(CH(NH2)2)]CMYG-OH; disulfide 3-13),IC50,"protein: Insulin-like growth factor IB(IGF-I), PDB entry 1pmx",7.2 µM (active)
CC[C@@H]1C(=O)N(C)c2cnc(-n3ccnc3-c3ccccc3)nc2N1C1CC=CC1,IC50,"protein: Serine/threonine-protein kinase PLK2 (C83S, V87T, A119S, A216S, C259A, C291S, L335T mutation), PDB entry 4i6f",0.005 µM (active)
CC[C@@H]1C(=O)N(C)c2cnc(-n3ccnc3-c3cscn3)nc2N1C1CCCC1,IC50,"protein: Serine/threonine-protein kinase PLK2 (C83S, V87T, A119S, A216S, C259A, C291S, L335T mutation), PDB entry 4i6h",0.005 µM (active)
"CC[C@H](C)C/C=C/C(=O)N[C@@H](Cc1cc(F)cc(F)c1)C(=O)N[C@@H]1C(=O)N2CCC[C@H]2C(=O)N2CC[C@H](C)C[C@H]2C(=O)N[C@@H](C)C(=O)N2CCC[C@H]2C(=O)O[C@@H]1C (X1-[Phe(3,5-F2)]TP[Pip(4S-Me)]AP; ester 2-C)",IC50,"protein: ATP-dependent Clp protease proteolytic subunit 1 ClpP1, PDB entry 4u0g",5.1 µM (active)
Oc1ccc(-n2ccnc2)cc1,IC50,"protein: Polymerase PA, PDB entry 4m5r",1000 µM (active)
c1cc2nc(N[C@H]3CCCNC3)c3cc[nH]c3n2n1,IC50,"protein: MAP kinase-activated protein kinase 2, PDB entry 3wi6",4.7 µM (active)
O=C(O)c1ccc2occc2c1,IC50,"protein: Dengue virus 3 non-structural protein 5, PDB entry 4ctj",3120 µM (active)
N[C@@H](CCNC(=O)N1CCn2c(ccc2C(F)(F)F)C1)Cc1cc(F)c(F)cc1F,IC50,"protein: Dipeptidyl peptidase 4, DPP4, PDB entry 4j3j",0.031 µM (active)
COc1ccc(Cl)cc1NCC(=O)NC1CCC(n2c(=O)[nH]c3ccccc32)CC1 (stereo unspecified),IC50,"protein: Tankyrase-1, PDB entry 4k4e",0.024 µM (active)
COc1nc2c(cc1-c1c(C)noc1C)ncc1[nH]c(=O)n(-c3ccccc3OC(F)(F)F)c12,IC50,"protein: BROMODOMAIN-CONTAINING PROTEIN 4, PDB entry 4bw4",0.63 µM (active)
C/C(=N\O)c1ccc(O)cc1O,IC50,"protein: SERINE/THREONINE-PROTEIN KINASE CHK2, PDB entry 4bdb",85.6 µM (active)
COc1ccc(C[C@H](NC(=O)[C@@H](C)NC(=O)CN2CCOCC2)C(=O)N[C@@H](CC2CCCCC2)[C@@H](O)[C@H](C)CO)cc1,IC50,"protein: yCP, PDB entry 4qls",0.036 µM (active)
COc1ccc(C[C@H](NC(=O)[C@H](C)NC(=O)CN2CCOCC2)C(=O)N[C@@H](CC2CCCCC2)[C@@H](O)[C@H](C)CO)cc1,IC50,"protein: yCP, PDB entry 4qlq",0.0066 µM (active)
O=C(COc1ccccc1[P+](O)(O)O)NC1CCCC1,IC50,"protein: 14-3-3 protein sigma, PDB entry 4dhn",128 µM (active)
O=C(COc1ccccc1[P+](O)(O)O)NC1CCCCC1,IC50,"protein: 14-3-3 protein sigma, PDB entry 4dht",15 µM (active)
O=C(CS)NCCCCCC(=O)Nc1ccccc1,IC50,"protein: Schistosoma mansoni histone deacetylase 8, HDAC8, PDB entry 4cqf",50 µM (active)
C[C@@H](O)[C@H](NC(=O)Cc1cc(Cl)cc(Cl)c1)C(=O)NCC(=O)NCC=N,IC50,"protein: Protease AVP8, PDB entry 4piq",0.08 µM (active)
CC(=O)Nc1cccc(C2=CC(C)N(O)c3ccccc32)c1 (stereo unspecified),IC50,"protein: Bromodomain-containing protein 4, PDB entry 4meo",250 µM (active)
N=C1C(NS(=O)(=O)c2ccccc2)C(=O)NC(=O)N1Cc1ccccc1 (stereo unspecified),IC50,"protein: Glucose-1-phosphate thymidylyltransferase (RmlA), PDB entry 3zlk",1.32 µM (active)
same,IC50,"protein: Glucose-1-phosphate thymidylyltransferase (RmlA), PDB entry 4ASP",1.32 µM (active)
C/C(=C\Cc1c(O)c(Cl)c(C)c(C=O)c1O)CC/C=C(\C)[C@H](C)O,IC50,"protein: Alternative oxidase, mitochondrial, PDB entry 3vva",0.00048 µM (active)
CCc1nc(N)nc(N)c1-c1ccc(NCc2cc(F)cc(F)c2)cc1,IC50,"protein: human Renin, PDB entry 2g24",4 µM (active)
N#Cc1csc(NC(=O)CN2C(=O)CCc3ccccc32)c1-c1ncn[nH]1,IC50,"protein: Mitogen-activated protein kinase 10, PDB entry 3rtp",0.007 µM (active)
